Assay [1] is described as follows: small molecules captured by biotinylated probe aFSTL3 – biochemical, small-molecule microarray, fluorescence 635/667, stem cell growth factor project, primary screen (AID 1064).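 Note: measures binding of the biotinylated anti-FSTL3 antibody to printed compounds.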 The note with it: higher = more signal.
Assay [2] is described as follows: binders from COS7 lysate, DM2A8 probe, primary screen, torsin A project, cell lysate, small-molecule microarray, fluorescence 635/667 (AID 1065). To be noted: higher = more signal, COS7 lysate expressing mutant human TOR1A.
Assay [3] is described as follows: small molecules captured by biotinylated probe aFGF2 – biochemical, small-molecule microarray, fluorescence 635/667, stem cell growth factor project, primary screen (AID 1067).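 Note: measures binding of biotinylated aFGF2 protein to printed compounds on slides; z-score merges feature fluorescence and signal-to-noise across triplicate slides.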 To be noted: higher = more signal.
Assay [4] can be described thus: small molecules captured by biotinylated probe aFGF10 – biochemical, small-molecule microarray, fluorescence 635/667, stem cell growth factor project, primary screen (AID 1071).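 Note: score merges 667 nm spot intensity and signal to noise from triplicate slides.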 To be noted: higher = more signal.
In assay [5] the target is Neurogenic locus notch homolog protein 2 (Homo sapiens) (UniProt Q04721). The experiment in a line: small molecules binding Notch2 protein – biochemical, small-molecule microarray, 635 nm fluorescence, stem cell growth factors, primary screen (AID 1073). The note with it: higher = more signal.
The target of assay [6] is Pro-neuregulin-1, membrane-bound isoform (Homo sapiens) (UniProt Q02297). Put plainly: small molecules binding neuregulin-1 protein – biochemical, small-molecule microarray, fluorescence 635/667, psychiatric disease protein project, primary screen (AID 1075).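 Note: score combines 667 nm spot fluorescence with signal to noise.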 The note with it: NRG1 binding, 635 nm fluorescence, higher = more signal.
Chain of Pro-neuregulin-1, membrane-bound isoform (Homo sapiens) (Q02297 whole entry, looked up, the tested form may be a part, canonical isoform): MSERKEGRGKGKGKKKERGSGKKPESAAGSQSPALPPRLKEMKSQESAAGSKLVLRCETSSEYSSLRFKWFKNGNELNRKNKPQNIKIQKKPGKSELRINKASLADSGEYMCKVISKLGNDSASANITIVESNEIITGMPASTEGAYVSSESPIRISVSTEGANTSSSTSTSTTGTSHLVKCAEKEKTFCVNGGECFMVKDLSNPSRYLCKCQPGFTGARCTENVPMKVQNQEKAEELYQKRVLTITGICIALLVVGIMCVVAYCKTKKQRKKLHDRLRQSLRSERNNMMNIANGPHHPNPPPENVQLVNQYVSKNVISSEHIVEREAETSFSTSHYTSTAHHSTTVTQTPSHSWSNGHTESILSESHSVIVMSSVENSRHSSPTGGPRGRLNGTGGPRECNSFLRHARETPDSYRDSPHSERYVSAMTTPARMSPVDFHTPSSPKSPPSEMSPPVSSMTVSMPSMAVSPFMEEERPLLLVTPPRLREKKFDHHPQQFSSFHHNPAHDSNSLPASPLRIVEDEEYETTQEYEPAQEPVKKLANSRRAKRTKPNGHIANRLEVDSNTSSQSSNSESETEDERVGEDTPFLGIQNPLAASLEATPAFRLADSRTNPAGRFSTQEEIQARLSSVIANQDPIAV
Assay [7] relates to Neuregulin-1 EGF-like domain. Put plainly: small molecules binding NRG1 EGF domain – biochemical, small-molecule microarray, 635 nm fluorescence, primary screen (AID 1081).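 Note: binding of the protein to compounds printed on small-molecule microarray slides.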 To be noted: higher = more signal.
Assay [8] can be described thus: FRG1 expression reporter modulators in myotubes – cell-based, C2C12 myotubes, firefly/Renilla luciferase, luminescence, FRG1 inhibition for FSHD, primary screen (AID 1084). To be noted: FRG1 promoter luciferase, higher = more signal, called active from +8 up or from −8 down.
A short description of assay [9]: small molecules captured by biotinylated probe aFST – biochemical, small-molecule microarray, fluorescence 635/667, stem cell growth factor project, primary screen (AID 1086).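 Note: score merges 667 nm fluorescence with signal-to-noise of each printed compound spot.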 The note with it: higher = more signal.
A short description of assay [10]: binders of probe aHhip on microarray, primary screen, stem cell growth factor project, biochemical, small-molecule microarray, fluorescence 635/667 (AID 1087).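 Note: score merges spot fluorescence at 667nm with spot signal to noise ratio.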 To be noted: higher = more signal.
For assay [11], the system named is PRMT1 (protein arginine N-methyltransferase 1). The experiment in a line: small molecules binding arginine methyltransferase PRMT1 – biochemical, small-molecule microarray, 635 nm fluorescence, primary screen (AID 1088).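 Note: binding of Prmt1 protein to compounds spotted on small-molecule microarray slides.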 To be noted: higher = more signal.
Assay [12] can be described thus: growth effects on S. cerevisiae YJM789 – YJM789 clinical isolate, OD600, 24 h, basal, primary screen (AID 1089).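 Note: growth of clinical yeast isolate S. cerevisiae YJM 789 seeded 1000 cells per well; test concentration not given here.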 The note with it: higher = more signal, called active from +8 up or from −8 down.
The nature of assay [13]: S. pombe growth modifiers, basal conditions – strain 972, OD600, 24 h, no modulator, primary screen (AID 1090).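 Note: basal condition with compound alone and no growth modifier present; test concentration not given here.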 The note with it: S. pombe 972 growth, higher = more signal, called active from +8 up or from −8 down.
Assay [14] is described as follows: budding yeast growth modifiers under rapamycin – strain BY4716, OD600, 96 h, primary screen (AID 1091). Note: test concentration not given here. The note with it: S. cerevisiae BY4716 + rapamycin, higher = more signal, called active from +8 up or from −8 down.
For assay [15], the target named is Torsin-1A-interacting protein 2 (Homo sapiens) (UniProt Q8NFQ8). Put plainly: small molecules binding lysate-expressed LULL1 – cell lysate, human LULL1 lysate, 635/667 nm fluorescence, primary screen (AID 1092).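 Note: score merges per-feature 667 nm fluorescence with signal-to-noise.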 To be noted: small-molecule microarray, hLULL1 lysate binding, 635 nm fluorescence; higher = more signal.
Chain of Torsin-1A-interacting protein 2 (Homo sapiens) (Q8NFQ8 whole entry, looked up): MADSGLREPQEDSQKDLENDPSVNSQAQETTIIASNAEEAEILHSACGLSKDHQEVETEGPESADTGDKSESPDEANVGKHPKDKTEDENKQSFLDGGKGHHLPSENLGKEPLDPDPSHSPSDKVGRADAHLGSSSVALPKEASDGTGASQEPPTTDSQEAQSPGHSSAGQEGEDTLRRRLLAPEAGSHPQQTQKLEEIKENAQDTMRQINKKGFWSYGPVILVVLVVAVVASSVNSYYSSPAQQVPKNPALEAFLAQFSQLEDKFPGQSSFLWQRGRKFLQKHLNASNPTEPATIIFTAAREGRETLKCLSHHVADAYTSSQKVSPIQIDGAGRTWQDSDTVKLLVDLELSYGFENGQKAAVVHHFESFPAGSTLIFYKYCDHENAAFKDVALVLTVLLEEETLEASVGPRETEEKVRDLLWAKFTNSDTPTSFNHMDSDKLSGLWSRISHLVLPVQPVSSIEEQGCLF
Assay [16] in a line: optical density change of DRC41 E. coli – strain DRC41, OD650, 24 h, E. coli filamentation project, primary screen (AID 1093).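 Note: MC1000 strain lacking acrAB efflux and sulA so SOS filamentation is blocked; test concentration not given here.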 The note with it: E. coli DRC41 growth, higher = more signal, called active from +8 up or from −8 down.
Assay [17] in a line: probe aLefty2 binding to arrayed compounds – biochemical, biotinylated probe, 635/667 nm fluorescence, primary screen (AID 1094).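 Note: score merges spot fluorescence near 667 nm with spot signal-to-noise ratio.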 To be noted: small-molecule microarray, higher = more signal.
For assay [18], the system named is Noggin (protein binding on small-molecule microarray). The experiment in a line: small molecules binding Noggin protein – biochemical, 635/667 nm fluorescence, primary screen (AID 1095).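 Note: score merges 667 nm feature fluorescence with signal to noise over triplicate slides.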 The note with it: 635 nm fluorescence, higher = more signal.
The target of assay [19] is Neurogenic locus notch homolog protein 3 (Homo sapiens) (UniProt Q9UM47). The experiment in a line: small molecules binding NOTCH3 protein – biochemical, 635/667 nm fluorescence, primary screen (AID 1096). To be noted: small-molecule microarray, 635 nm fluorescence, higher = more signal.
Chain of Neurogenic locus notch homolog protein 3 (Homo sapiens) (Q9UM47 whole entry, looked up): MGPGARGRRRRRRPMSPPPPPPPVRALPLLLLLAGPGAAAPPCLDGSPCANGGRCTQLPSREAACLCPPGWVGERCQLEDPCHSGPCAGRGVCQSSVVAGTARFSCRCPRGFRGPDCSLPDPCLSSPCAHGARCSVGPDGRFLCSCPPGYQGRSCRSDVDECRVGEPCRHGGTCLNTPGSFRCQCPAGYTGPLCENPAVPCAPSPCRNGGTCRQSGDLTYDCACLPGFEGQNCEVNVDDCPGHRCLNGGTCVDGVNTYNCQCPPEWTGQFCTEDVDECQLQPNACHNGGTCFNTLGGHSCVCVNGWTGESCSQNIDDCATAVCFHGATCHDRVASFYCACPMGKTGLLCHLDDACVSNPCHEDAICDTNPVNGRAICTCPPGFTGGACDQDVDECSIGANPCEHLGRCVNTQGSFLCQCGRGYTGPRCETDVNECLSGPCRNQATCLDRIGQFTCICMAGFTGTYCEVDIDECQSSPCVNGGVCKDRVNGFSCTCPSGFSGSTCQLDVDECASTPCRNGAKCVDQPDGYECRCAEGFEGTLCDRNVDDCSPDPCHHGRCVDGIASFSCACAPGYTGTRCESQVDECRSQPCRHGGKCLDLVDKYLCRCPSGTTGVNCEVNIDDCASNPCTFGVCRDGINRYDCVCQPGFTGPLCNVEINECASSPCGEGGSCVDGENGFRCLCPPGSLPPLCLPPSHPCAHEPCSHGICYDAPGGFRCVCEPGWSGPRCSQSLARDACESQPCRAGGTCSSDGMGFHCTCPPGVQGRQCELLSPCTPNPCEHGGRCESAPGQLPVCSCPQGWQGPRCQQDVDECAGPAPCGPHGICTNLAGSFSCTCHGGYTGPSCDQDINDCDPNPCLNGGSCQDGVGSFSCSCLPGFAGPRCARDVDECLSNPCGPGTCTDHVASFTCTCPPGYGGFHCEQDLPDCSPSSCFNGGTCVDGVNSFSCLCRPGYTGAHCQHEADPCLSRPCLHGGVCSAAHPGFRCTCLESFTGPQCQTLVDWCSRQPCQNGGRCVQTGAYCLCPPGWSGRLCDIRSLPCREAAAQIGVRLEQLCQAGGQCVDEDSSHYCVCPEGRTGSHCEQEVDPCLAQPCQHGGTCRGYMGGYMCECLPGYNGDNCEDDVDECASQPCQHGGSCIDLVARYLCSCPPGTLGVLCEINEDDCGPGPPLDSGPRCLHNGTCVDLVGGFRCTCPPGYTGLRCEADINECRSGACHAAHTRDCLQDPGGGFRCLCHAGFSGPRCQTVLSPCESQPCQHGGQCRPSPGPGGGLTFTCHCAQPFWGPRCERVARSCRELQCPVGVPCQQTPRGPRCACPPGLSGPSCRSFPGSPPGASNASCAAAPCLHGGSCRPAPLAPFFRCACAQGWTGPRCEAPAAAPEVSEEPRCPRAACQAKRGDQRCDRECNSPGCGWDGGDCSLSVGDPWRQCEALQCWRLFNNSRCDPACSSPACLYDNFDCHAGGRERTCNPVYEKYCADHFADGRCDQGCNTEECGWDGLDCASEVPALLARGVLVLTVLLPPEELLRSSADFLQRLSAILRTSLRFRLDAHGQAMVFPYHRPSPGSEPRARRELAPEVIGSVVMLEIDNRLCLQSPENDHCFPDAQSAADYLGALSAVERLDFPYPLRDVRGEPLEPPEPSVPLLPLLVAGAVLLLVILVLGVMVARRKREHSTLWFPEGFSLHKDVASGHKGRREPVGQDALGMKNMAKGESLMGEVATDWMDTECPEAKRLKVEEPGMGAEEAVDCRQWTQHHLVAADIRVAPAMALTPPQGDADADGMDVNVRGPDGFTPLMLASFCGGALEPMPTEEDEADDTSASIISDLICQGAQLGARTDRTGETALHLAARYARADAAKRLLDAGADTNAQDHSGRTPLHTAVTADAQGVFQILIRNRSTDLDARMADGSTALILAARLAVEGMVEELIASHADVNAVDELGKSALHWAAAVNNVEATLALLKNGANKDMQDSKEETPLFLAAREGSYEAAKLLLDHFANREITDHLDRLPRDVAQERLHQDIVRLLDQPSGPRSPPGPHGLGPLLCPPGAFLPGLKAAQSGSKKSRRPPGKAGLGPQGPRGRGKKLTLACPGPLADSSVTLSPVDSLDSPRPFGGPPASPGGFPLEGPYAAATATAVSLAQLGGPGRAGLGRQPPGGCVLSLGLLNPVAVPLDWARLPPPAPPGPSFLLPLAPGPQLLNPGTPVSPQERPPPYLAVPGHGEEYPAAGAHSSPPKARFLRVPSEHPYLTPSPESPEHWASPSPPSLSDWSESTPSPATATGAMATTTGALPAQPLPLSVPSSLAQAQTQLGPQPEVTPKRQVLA
Assay [20] can be described thus: probe aEGFR binding to arrayed compounds – biochemical, biotinylated probe, 635/667 nm fluorescence, primary screen (AID 1097).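 Note: probe is a biotinylated anti-EGFR antibody binding compounds printed on slides; score combines fluorescence near 667 nm and signal to noise of each spot.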 To be noted: small-molecule microarray, higher = more signal.

The values below come from PubChem BioAssay.

The structures appear in SMILES notation. The source made the active and inactive calls.

Regarding `COCC(=C=CC[C@H](O)c1cccc(OCCO)c1)C[C@H](O)c1ccccn1`, the composite z-score is -0.203 in assay [1]; -0.3 in [2]; -0.135 in [3]; 0.18 in [4]; -0.542 in assay [5]; 1.24 in assay [6]. Besides, the composite z-score in assay [7] was 1.44; in assay [9], 0.395; in [10] it was -0.0618; in assay [11], 1.02; in [15], 1.88; in [17], -0.166. Moreover, the composite z-score in assay [18] turned out to be 0.704; in assay [19] it was 0.0673; in assay [20], 0.0149. For the same molecule, the z-score is 0.0158 (inactive) in assay [8]; 0.941 (inactive) in [12]; 0.44 (inactive) in assay [13]; 0.371 (inactive) in assay [14]; 0.559 (inactive) in assay [16].

With `CC(C)C(=C=CC[C@H](O)c1ccc(OCCO)cc1)C[C@H](O)c1cc(Cl)cc(Cl)c1O`, the composite z-score in [1] was -0.321; in assay [2], 1.35; in assay [3], -0.0076; in assay [4] it was 0.85; in [5] it was 0.869; in assay [6], 1.31. The composite z-score in assay [7] was 1.24; in assay [9], 0.32; in [10] it was 0.0722; in [11], 1.4; in assay [15], 1.78; in assay [17] it was 0.0511. Moreover, the composite z-score is 1.41 in [18], 1.04 in [19] and -0.008 in assay [20]. Moreover, the z-score in assay [8] is -1.66 (inactive); in [12], 0.297 (inactive); in [13], -3.66 (inactive); in assay [14], -0.558 (inactive); in assay [16] it was 0.192 (inactive).

`CN1C(=O)C2C=CC(C(O)c3c(F)cccc3Cl)N(Nc3ccccc3)C2C1=O` (stereo not given): the composite z-score in assay [1] was -0.196; in [2], -0.198; in assay [3], 0.171; in assay [4], 0.334; in [5] it was 1.55; in assay [6], 1.84. In addition, the composite z-score in assay [7] was 1.1; in assay [9] it was 0.878; in assay [10], -0.0346; in [11], 1.04; in [15], 3.44; in [17], 0.244. Moreover, the composite z-score in assay [18] worked out at 0.0319; in assay [19], 1.07; in [20], 0.0562. For the same molecule, the z-score is 0.433 (inactive) in assay [8]; -0.0908 (inactive) in assay [12]; 1.19 (inactive) in assay [13]; 0.437 (inactive) in assay [14]; -0.757 (inactive) in [16].

As to `CN(C)CCCCNC(=O)[C@H]1C[C@H]2C(=O)N3CCC[C@H]3C(=O)N2[C@H]1c1ccc(O)cc1`, the composite z-score in assay [1] is -1.12; in [2], -1.77; in assay [3] it was -0.284; in [4], -1.1; in assay [5], -1.3; in [6] it was -1.06. Further, the composite z-score in assay [7] is -0.239; in assay [9], 0.0253; in assay [10] it was -0.389; in assay [11], 0.765; in assay [15], 0.391; in [17] it was -0.234. Moreover, the figures for the composite z-score in assay [18], in assay [19] and in [20] were -0.439, 0.229 and -0.45, respectively. Further, the z-score is 4.64 (inactive) in assay [8]; -0.859 (inactive) in [12]; 1.1 (inactive) in assay [13]; -0.384 (inactive) in assay [14]; 1.27 (inactive) in assay [16].

Consider `CC(C)(C)OC(=O)CC[C@]1(C(=O)O)N=C(c2ccc(OCCCO)cc2)O[C@H]1c1ccccc1`, for which the composite z-score in assay [1] is -0.161; in assay [2], -0.0254; in assay [3] it was -0.0345; in assay [4] it was 0.19; in assay [5], 0.831; in assay [6], 0.467. Moreover, the composite z-score is 1.11 in assay [7]; 0.292 in [9]; 1.28 in assay [10]; -0.147 in assay [11]; 2.2 in assay [15]; -0.0226 in [17]. Further, the figures for the composite z-score in assay [18], in assay [19] and in [20] were -0.0257, 0.154 and -0.0485, respectively. In addition, the z-score in [8] was 1.9 (inactive); in assay [12] it was -0.627 (inactive); in [13], -0.573 (inactive); in assay [14], -1.97 (inactive); in assay [16] it was 0.461 (inactive).
